Reference: PMC4336329 (PLoS ONE, 2015)
About 14,000 (4.5%) of roughly 310,000 compounds showed an effect of 50% or more. Effects have a minus sign here. Many of the other results were omitted from the sample, so strong results are more common in it than they were.

Each compound was assayed against human ether-à-go-go-related gene (hERG) potassium channel (human, UniProt Q12809) (assay: primary screen, population patch clamp on CHO cells stably expressing hERG; higher = less effect of the substance).
Sequence of human ether-à-go-go-related gene (hERG) potassium channel (Q12809 whole entry, looked up): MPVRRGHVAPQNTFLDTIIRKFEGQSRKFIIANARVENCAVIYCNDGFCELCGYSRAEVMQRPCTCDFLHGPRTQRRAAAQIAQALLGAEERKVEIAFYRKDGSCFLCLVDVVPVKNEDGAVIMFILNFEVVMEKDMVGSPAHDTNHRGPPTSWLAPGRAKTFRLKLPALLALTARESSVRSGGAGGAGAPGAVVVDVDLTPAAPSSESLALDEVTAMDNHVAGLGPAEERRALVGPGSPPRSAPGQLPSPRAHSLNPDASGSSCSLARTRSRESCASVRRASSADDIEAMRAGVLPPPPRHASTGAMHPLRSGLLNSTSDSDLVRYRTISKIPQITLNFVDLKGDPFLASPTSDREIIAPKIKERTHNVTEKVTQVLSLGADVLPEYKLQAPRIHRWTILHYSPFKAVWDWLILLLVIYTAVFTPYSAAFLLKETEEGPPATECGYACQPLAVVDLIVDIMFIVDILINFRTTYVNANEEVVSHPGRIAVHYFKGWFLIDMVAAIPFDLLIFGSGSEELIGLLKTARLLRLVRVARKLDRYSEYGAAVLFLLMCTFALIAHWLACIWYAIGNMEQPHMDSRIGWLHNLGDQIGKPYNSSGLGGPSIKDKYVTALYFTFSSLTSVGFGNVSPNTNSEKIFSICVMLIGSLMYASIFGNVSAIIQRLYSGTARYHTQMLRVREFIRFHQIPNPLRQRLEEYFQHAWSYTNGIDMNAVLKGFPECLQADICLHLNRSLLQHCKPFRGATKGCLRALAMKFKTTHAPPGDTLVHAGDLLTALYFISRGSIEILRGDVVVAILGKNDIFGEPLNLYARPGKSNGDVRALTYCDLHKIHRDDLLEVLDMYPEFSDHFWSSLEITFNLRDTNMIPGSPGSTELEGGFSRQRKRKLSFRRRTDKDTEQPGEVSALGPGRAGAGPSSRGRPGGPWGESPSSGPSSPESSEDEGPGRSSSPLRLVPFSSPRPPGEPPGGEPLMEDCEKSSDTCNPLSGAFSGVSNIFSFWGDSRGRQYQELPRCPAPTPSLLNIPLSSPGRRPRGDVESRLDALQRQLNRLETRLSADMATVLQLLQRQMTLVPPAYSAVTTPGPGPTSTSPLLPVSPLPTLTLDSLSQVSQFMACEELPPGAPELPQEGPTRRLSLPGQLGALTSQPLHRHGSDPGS
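Also: peak tail current of the secondary pulse compared with the same well before compound.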

Row | Structure (SMILES) | hERG current change (%, negative = inhibition) at 10uM
1 | COC(=O)c1c(NC(=S)Nc2ccc(F)cc2[N+](=O)[O-])sc2c1CCCCC2 | 4.46%
2 | Cc1ccc(-c2ccc(=O)n(CCC(=O)NCc3ccccn3)n2)cc1 | -61%
3 | COc1ccc(-n2cc(CN[C@H]3CCCCNC3=O)c(-c3cccc(F)c3)n2)cc1 | -64.1%
4 | COc1cccc(Nc2nc(CN3CCOCC3)nc3sc4c(c23)CCCC4)c1 | -53.1%
5 | CCOC(=O)C1=C(COc2ccccc2)NC(=O)NC1c1ccc2ccccc2c1 (stereo not shown) | -12.3%
6 | O=C(CCN1C(=O)S/C(=C\c2cccs2)C1=O)Nc1nccs1 | 9.41%
7 | CCN(CC)CCCNC(=O)c1c(O)c2cc(F)cc3c2n(c1=O)C(C)CC3.Cl (stereo not shown) | -50.5%
8 | O=C(Nc1cccnc1)c1cccc(S(=O)(=O)N2CCc3ccccc32)c1 | 11%
9 | O=C(O)c1ccc(NC(=S)NC(=O)C(c2ccccc2)c2ccccc2)cc1 | -6.52%
10 | CSc1nc(C)cc(-n2ccc(=O)[nH]c2=O)n1 | -3.54%
11 | C=C(C)CN(CC)Cc1c(C(=O)N(C)CCCC)nc2ccccn12 | -20.7%
12 | COC(=O)c1ccc(COC(=O)Cc2n[nH]c(=O)c3ccccc23)cc1 | -1.24%
13 | CC1=NCCc2c1[nH]c1ccccc21 | -22.7%
14 | CCCn1c(SCc2nc(-c3cccs3)no2)nnc1-c1ccncc1 | -4.13%
15 | COC(=O)C1=C(C)N(Cc2cccnc2)C(=O)C1 | -0.706%
16 | Cl.O=C(CCN1CCc2ccccc2C(c2ccccc2)C1)c1ccc2c(c1)OCCO2 (stereo not shown) | -0.525%
17 | C=C(C)c1cccc(C(C)(C)NC(=O)N2CCN(C/C=C/c3ccccc3)CC2)c1 | -62.9%
18 | O=C(c1cc(-c2ccncc2)nc2ccc(Br)cc12)N1CCN(Cc2ccc3c(c2)OCO3)CC1 | -56.5%
19 | Cc1ccc(CN2C(=O)C(CC(C)C)Nc3ncnc(N4CCN(c5ccccn5)CC4)c32)cc1.O=C(O)C(F)(F)F (stereo not shown) | -43.3%
20 | C/C(=N\NC(=O)c1nc2ccccn2c1C)c1ccco1 | -1.34%
21 | COCCN(CC1CCCN(C2Cc3ccccc3C2)C1)C(=O)CCC(N)=O (stereo not shown) | -75.1%
22 | COc1ccc(CCNCc2ccccc2N2CCCC2)cc1.O=C(O)C(=O)O | -41.8%
23 | O=C(COC(=O)c1cc(S(=O)(=O)N2CCOCC2)cs1)c1ccccc1 | -0.734%
24 | CCOc1ccc(CN2CCN(Cc3ccc(C)o3)CC2CCO)cc1 (stereo not shown) | -104%
25 | COC(=O)c1c(C)oc(C)c1S(=O)(=O)N1CCCCC1 | 9.1%

Row | Structure (SMILES) | hERG current change (%, negative = inhibition) at 10uM
26 | CCOc1ccc(S(=O)(=O)N2CCCCCC2)cc1 | -8.37%
27 | Cc1ccc2nc(N(CCCN(C)C)C(=O)c3ccc(S(=O)(=O)N4CCCCCC4)cc3)sc2c1.Cl | -58%
28 | CC12CCC(C(=O)N3CCN(c4ncccn4)CC3)(c3nc4ccccc4nc31)C2(C)C (stereo not shown) | -20.2%
29 | CCCCCN=Cc1c(C)[nH]n(-c2nc3ccccc3s2)c1=O | -65.5%
30 | Cc1cccc(C)c1NC(=S)N(CCN(C)C)C(C)c1cccnc1 (stereo not shown) | -9.34%
31 | COc1ccc(S(=O)(=O)NCCSCc2ccccc2C)cc1Br | -1.29%
32 | CCC(=O)c1ccc(OCC(O)CNCCc2ccc(Cl)cc2)cc1 (stereo not shown) | -72.1%
33 | O=C(NCC(=O)N(Cc1ccco1)C(C(=O)NC1CCCC1)c1ccncc1)c1cccs1 (stereo not shown) | -0.29%
34 | CCCCn1c(CN2CCN(C(=O)OCC)CC2)nc2c1c(=O)[nH]c(=O)n2C | 6.72%
35 | COc1ccccc1N(CC(O)COc1c(C)cc(C)cc1C)S(=O)(=O)c1ccccc1 (stereo not shown) | -0.161%
36 | Cc1c(NP(=O)(C(C)(C)C)C(C)(C)C)c(=O)n(-c2ccccc2)n1C | 26.4%
37 | O=C(N/N=C/c1cccnc1)c1ccc(CN2c3cccc4cccc(c34)S2(=O)=O)cc1 | 5.22%
38 | CC(=O)Oc1ccccc1C(=O)N(C1CCCCC1)C1CCCCC1 | 15.3%
39 | CN(C)c1nc(N)ncc1-c1ccc(Oc2ccccc2)cc1 | 18%
40 | CCN1CCN(C(c2ccccc2)c2sc3nc(C)nn3c2O)CC1 (stereo not shown) | -9.32%
41 | COc1cc(CNCCN2CCOCC2)ccc1OCc1ccc(Cl)cc1.Cl | -42.1%
42 | Cc1cc(C)c(CN2CCCC(CNC(=O)c3ccc(F)cc3)C2)c(-n2cccn2)c1 (stereo not shown) | -75.6%
43 | O=C(c1ccc(S(=O)(=O)NCc2ccco2)cc1)N1CCN(c2ccc(F)cc2)CC1 | -31.5%
44 | COc1cc(C(=O)N2CCN(C/C=C/c3ccccc3)CC2)cc(OC)c1OC | -35%
45 | CCOC(=O)c1ccc2[nH]c3c(c2c1)CCCC3 | -19.2%
46 | Cc1ccc(NC(=O)NC(=O)CSc2nnc(-c3ccc(Cl)cc3Cl)n2N)c(C)c1 | -6.38%
47 | CCc1ccc(Nc2nnc(SCC(=O)c3c(N)n(C4CC4)c(=O)[nH]c3=O)s2)cc1 | -17.7%
48 | COc1ccc([C@H]2CC(=O)C=C(c3ccc4c(c3)OCO4)C2)cc1 | -22.9%
49 | CC(=O)N1CCc2cc(S(=O)(=O)NC(C(=O)Nc3nc(C)cs3)C(C)C)ccc21 (stereo not shown) | 8.38%
50 | N#Cc1ccccc1OCCCN1CCC(Cc2ccccc2)CC1.O=C(O)C(=O)O | -80%

Row | Structure (SMILES) | hERG current change (%, negative = inhibition) at 10uM
51 | CC(=Nc1ccccc1)c1sc2ccccc2c1O | -10.8%
52 | O=C(c1cc([N+](=O)[O-])ccc1N1CCOCC1)N1CCN(S(=O)(=O)c2ccc(F)cc2)CC1 | -32.5%
53 | O=C(N/N=C/c1ccc([N+](=O)[O-])cc1)c1cccnc1 | 0.658%
54 | Cc1ccc(C(=O)N2CCN=C2SCc2ccc([N+](=O)[O-])cc2)cc1 | -70.5%
55 | CCCc1[nH]n(-c2nc3ccccc3s2)c(=O)c1C=NCC1CCCO1 (stereo not shown) | -65.5%
56 | COc1ccc(S(=O)(=O)N(Cc2ccccc2)c2ccccc2C(=O)N2CCOCC2)cc1 | -8.54%
57 | Brc1ccccc1CNCCc1ccc2c(c1)OCO2 | 0.404%
58 | Cl.O=C(CCN1CCCCC1)c1ccc2c(c1)OCCO2 | 4.82%
59 | O=C(N/N=C/c1ccc(O)cc1O)C(=O)N/N=C/c1ccc(O)cc1O | 14.1%
60 | CCOc1ccc(-c2cc(C)[n+](CCc3ccc(OC)c(OC)c3)c(-c3ccc(OCC)cc3)c2)cc1.[O-][Cl+3]([O-])([O-])[O-] | -83.1%
61 | CC(C)[C@H](NS(=O)(=O)c1ccccc1)C(=O)OCC(=O)Nc1ccccc1Sc1ccccc1 | 1.98%
62 | CC(C)Cc1ccc(CN2CCCC(NC(=O)CSc3nncn3C)C2)cc1 (stereo not shown) | -23.7%
63 | C=CCOC(=O)/C(=C\c1ccccc1)NC(=O)c1ccco1 | 1.97%
64 | O=c1cc(Nc2ccc3c(c2)OCCO3)[nH]c(=O)n1-c1ccc(Cl)cc1 | -0.327%
65 | C=CCNC(=O)CN1C(=O)NC(C)(c2ccc(OC)cc2)C1=O (stereo not shown) | -14.2%
66 | COc1ccc(NC(=O)C(=O)NCCN2CCN(C(=O)c3cccs3)CC2)cc1 | -45.1%
67 | COC(=O)c1ccc(N2CCOCC2)c(F)c1 | 9.09%
68 | CN1N=C(C(=O)N2CCN(c3ccc([N+](=O)[O-])cc3)CC2)CCC1=O | -73%
69 | Cc1c(CCOC(=O)CC23CC4CC(CC(C)(C4)C2)C3)sc[n+]1Cc1ccc([N+](=O)[O-])cc1.[Br-] | -87.8%
70 | Cc1c(C(=O)NCCSCc2cccc(C(F)(F)F)c2)cnn1-c1ccc(Cl)cc1 | -30.6%
71 | CC1CCN(C(=O)Cn2c(=O)n(Cc3ccc4c(c3)OCO4)c(=O)c3ccccc32)CC1 | -18.5%
72 | Cc1ccccc1CN1CCN(Cc2cc3ccccc3o2)CC1CCO (stereo not shown) | -6.94%
73 | Cc1nc(N2CCN(c3ccccn3)CC2)c2c(C)c(C(=O)Nc3ccccc3F)sc2n1 | -55.3%
74 | CCN(CC(=O)Nc1c(F)cccc1F)C(=O)Cc1ccccc1 | -1.53%
75 | Cc1ccc(NC2CCCN(C(=O)c3ccc(F)cc3)C2)cc1C (stereo not shown) | -9.71%

Row | Structure (SMILES) | hERG current change (%, negative = inhibition) at 10uM
76 | Cc1cc(NCc2ccccn2)n2nc(C)c(-c3ccc(Cl)cc3)c2n1 | 14.2%
77 | CCCOC(=O)c1cccc(NC(=O)C(C)(C)C)c1 | 1.43%
78 | N#C/C(=C\c1ccc(N2CCOCC2)o1)C(=O)NCCc1ccccc1 | -57.9%
79 | Cc1cc(Cl)ccc1OCC(=O)NC(=S)Nc1ccc(Cl)cn1 | 10.9%
80 | Cc1nnc2ccc(-c3cccc(NS(=O)(=O)c4cc(F)ccc4F)c3)nn12 | -0.0273%
81 | Nc1nc(Cl)nc2ccc(Br)cc12 | 7.87%
82 | C=C(C)Cn1c(=O)c2c(nc3n2CCCN3Cc2ccccc2)n(C)c1=O | -17.9%
83 | CCn1cc(C(=O)NCc2cccs2)c(=O)c2cc(S(=O)(=O)N3CCOCC3)ccc21 | -20.3%
84 | COc1ccc(C2c3c(ccc4ccccc34)Oc3ncn4nc(-c5ccco5)nc4c32)cc1OC (stereo not shown) | -13.4%
85 | O=C(NCc1ccco1)C1CCN(C(=O)c2ccc([N+](=O)[O-])cc2)CC1 | -53%
86 | CCOC(=O)c1ccc([N+](=O)[O-])cc1NC(C)=O | 3.85%
87 | COc1ccc(CCNC(=O)C2CCCN(Cc3nc(-c4ccccc4C)oc3C)C2)cc1OC (stereo not shown) | -57.7%
88 | Cc1cccc(-n2ncc3c2CCCC3NC(=O)CCN2Cc3ccccc3C2=O)c1C (stereo not shown) | 2.55%
89 | O=C(Nc1ccc(F)c(Cl)c1)NC1CC1 | 13.7%
90 | Cn1cc(CN2CCCC(C(=O)c3ccc(-c4ccccc4)c(F)c3)C2)cn1 (stereo not shown) | -55.4%
91 | Cc1ccn2c(=O)c(NC(=O)c3ccc(Br)o3)c(C)nc2c1 | 8.18%
92 | O=C(CCC(=O)c1ccc(Oc2ccccc2)cc1)Nc1ccc(Cl)cc1Cl | 5.46%
93 | Cn1c(=O)c2c(nc(CN3CCN(C(=O)c4ccco4)CC3)n2CC(N)=O)n(C)c1=O | 24.4%
94 | O=S(=O)(NC1CCCC1)c1cc(F)ccc1F | -8.75%
95 | Cc1c(CCO)sc[n+]1CC(=O)OC12CC3CC(CC(C3)C1)C2.[Cl-] | 19.8%
96 | C=CCNC1=C(Cl)C(=O)c2ccccc2C1=O | 4.26%
97 | Cc1nc(N=C(N)N)nc2ccccc12 | 23.6%
